Source: ChEMBL document CHEMBL3988442, “University of Dundee, Small-Polar-MMV Screening Library” (2021)
The campaign covered roughly 48,000 compounds. About 13,000 (27%) showed an effect of 50% or more. This is one part of the list.

test system: Wolbachia pipientis; experiment: Anti-Wolbachia Cell-Based Screen; type: functional; design: scale not given: in the data most compounds retested in dose-response had high values; details: 5 µM

Row | Structure (SMILES) | Percent Effect [%]
1 | COCCN(Cc1ccccc1Cl)C(=O)c1c(C)cc(C)[nH]c1=O | 2.486
2 | CCN(C)c1ncnc2c1CCN(Cc1nccs1)CC2.O=C(O)C(F)(F)F.O=C(O)C(F)(F)F | -6.805
3 | c1cc(C2CCN(c3cncnc3)CC2)ccn1 | 107.5
4 | Cc1nc(C)n(CC2CCCN2Cc2cnc(C)s2)n1 (stereo not drawn) | -0.1768
5 | O=C(c1ccc(S(=O)(=O)NCC(F)F)cc1)N1CC[C@H]2CNC[C@H]21 | -11.61
6 | Cn1cc(C(O)CNC(=O)c2ccc(F)cc2Cl)cn1 (stereo not drawn) | 121.3
7 | Cc1ccc2cc(CN(C)Cc3ncc[nH]3)c(=O)[nH]c2c1 | -0.6566
8 | CCc1ncc(C(=O)NCCn2c(C)cc(C)nc2=O)cn1 | 5.273
9 | O=c1[nH]nc2nc(N3CCSCC3)ccn12 | -3.985
10 | Cc1noc(C)c1CSCc1csc(CS(C)(=O)=O)n1 | 94.77
11 | Cl.Fc1ccc(Cc2cnc(C3CCCN3)cn2)cc1 (stereo not drawn) | 101.6
12 | CN1C(=O)CC2(CCN(S(=O)(=O)c3cccs3)CC2)c2ccccc21 | 10.11
13 | CSc1nc(C2CC2)nc(C)c1C(=O)NCc1ccco1 | -1.039
14 | CCC(CC)n1ncc(C(=O)NS(=O)(=O)c2ccsc2)c1C | -0.139
15 | CNC(=O)c1cc2c(nc1NCC(C)C)CCN(S(=O)(=O)N(C)C)CC2 | -14.23
16 | CN1CCN(Cc2cn3c(n2)CNCC3)CC1.Cl.Cl.Cl | -6.492
17 | Cc1nc(C)n(CCCNc2ncnc(C)c2C)n1 | -4.271
18 | CCCN1CC2(CCN(C)CC2)CC1C(=O)NCCn1cc(C)cn1 (stereo not drawn) | 2.434
19 | COc1cc2ccn(CCCO)c(=O)c2cc1F | -13.96
20 | Cc1cc(N2CCN(C(=O)Cc3ccc4c(c3)OCO4)CC2)cc(C)n1 | -8.837
21 | Cc1ncccc1C(=O)Nc1cccc(Cn2ccccc2=O)c1 | 100.7
22 | Cc1cc(C)c(CNc2cnn(CC(O)CN(C)C)c2)c(C)c1 (stereo not drawn) | 97.23
23 | CN(C)C(=O)CN1CCC2(CCCN(Cc3ccoc3)C2)C1=O (stereo not drawn) | -23.42
24 | O=C(NCCNc1cnccn1)NCC1CCS(=O)(=O)C1 (stereo not drawn) | -2.4
25 | CCc1nc(C2CCCN(C(=O)c3ccc(Cl)cc3)C2)no1 (stereo not drawn) | 149.4
26 | CCC(=O)N1CCN(CCn2cccn2)c2ncccc2C1.O=C(O)C(F)(F)F | 88.49

Row | Structure (SMILES) | Percent Effect [%]
27 | O=C(C(C1CC1)C1CC1)N1CCC(n2ccnn2)CC1 | -3.228
28 | Cc1ccsc1C(=O)N1CCn2cnc(COCC3CC3)c2C1 | 0.0867
29 | CN(C)C(CNC(=O)NCc1cc[nH]n1)c1ccco1 (stereo not drawn) | -4.793
30 | COCC(C)(O)CNC(=O)COc1ccccc1OC (stereo not drawn) | 1.741
31 | O=S(=O)(CCc1ccccc1)Nc1cc(Cl)ccn1 | -16.02
32 | Cn1nc(CC(C)(C)C)cc1NC(=O)c1ccc2[nH]nnc2c1 | -11.38
33 | NC(=O)CN1CCC(C(=O)NCCn2cc(Cl)cn2)CC1 | 2.042
34 | O=C(Nc1cc(CSCCO)ccn1)c1ccc(Cl)o1 | -51
35 | CSCCC1c2nc[nH]c2CCN1Cc1ccccc1C#N (stereo not drawn) | -9.025
36 | CN1CC(C(=O)N(C)Cc2cc(-c3cccnc3)no2)NC1=O (stereo not drawn) | -3.484
37 | Cc1noc(C2(C)CCCN(C(=O)C(C)C)C2)n1 (stereo not drawn) | 123
38 | O=C1CN(c2ccc(CNC(=O)c3cccnc3O)cc2F)CCN1 | -18.4
39 | Cc1ccc(CN2C[C@H](OCC3CCN(C)CC3)[C@H]3COC[C@H]32)o1 | 110.9
40 | COc1ncc(C(=O)N2CCCC3(C=Cc4ccccc4O3)CC2)cn1 (stereo not drawn) | 1.868
41 | O=C(NCCc1cccs1)[C@]12COC[C@H]1CN(Cc1ccncc1)C2.O=C(O)C(F)(F)F.O=C(O)C(F)(F)F | -23.54
42 | Cc1nccnc1-n1c(COCC(=O)O)nc2c(C)cccc21 | -2.278
43 | O=C1NC2(CCN(C(=O)Cc3ccsc3)CC2)CC1c1ccccc1 (stereo not drawn) | 6.926
44 | CN1CCCCc2c1nc1c(c2N)CCCC1 | 88.26
45 | Fc1cccc(-c2nnn3c2COC(CNCc2cccs2)C3)c1.O=C(O)C(F)(F)F (stereo not drawn) | 3.148
46 | CCn1cnnc1CNC(=O)N(C)Cc1ccc2c(c1)OCO2 | 127.8
47 | CS(=O)(=O)c1ccc(C(=O)N2CCCC(n3ccnc3)C2)cc1 (stereo not drawn) | 96.86
48 | CC(C(=O)N1CCCN(c2ncccc2C#N)CC1)n1cccn1 (stereo not drawn) | 0.5745
49 | CNC(=O)CNC(=O)Nc1ccc(Br)c(F)c1 | -1.14
50 | CN(C)c1nc(-c2ccncc2)nc2c1CCN(C(=O)[C@H](N)CO)C2 | 12.11
51 | O=C(CNCC1CCCN1c1cccnn1)NCCc1cccs1 (stereo not drawn) | 4.052
52 | CN1CCCN(C(=O)c2ccnn2-c2ccc3ccccn23)CC1.O=C(O)C(F)(F)F | 83.85

Row | Structure (SMILES) | Percent Effect [%]
53 | Cc1noc(CN2CCOC(CN(C)C)C2)n1 (stereo not drawn) | 4.204
54 | O=C(NCCNc1ncccn1)N1CCN(Cc2cccnc2)CC1 | -0.1396
55 | NC(=O)NC(=O)CCSc1ccccc1Cl | -10.1
56 | Cc1ccc(S(=O)(=O)N2CCC(Cn3cc(C(C)(C)N)nn3)CC2)s1 | -17.3
57 | CN(Cc1ccco1)C(=O)C1CSCN1C(=O)c1cccnc1 (stereo not drawn) | 0.06211
58 | CN(Cc1cc2n(n1)CCN(C(=O)c1cccnc1)C2)Cc1nccs1 | 89.98
59 | Cc1cccc(COC[C@@]23CCC[C@@H]2CN(S(=O)(=O)N(C)C)C3)n1.O=C(O)C(F)(F)F | -15.69
60 | Cc1cc(C)c2cc(C(=O)N3CCN(Cc4ccco4)CC3)[nH]c2c1 | 21.49
61 | CCCN1CCC(c2nc3ccc(NCc4cccnc4)cn3n2)CC1.O=C(O)C(F)(F)F.O=C(O)C(F)(F)F.O=C(O)C(F)(F)F | -17.81
62 | O=C(COc1ccccc1F)N1CCCCC1c1ccn2ccnc2n1 (stereo not drawn) | 107.9
63 | CN(C)C[C@H]1OC[C@@H]2CN(C(=O)NCc3cccnc3)CC[C@@H]21.O=C(O)C(F)(F)F.O=C(O)C(F)(F)F | -2.462
64 | Cc1c[nH]c(C(=O)N2CCn3nc(C(=O)NC4CC4)cc3C2)n1 | -2.025
65 | CCCOCCOC(=O)c1ccc2c(c1)[nH]c(=O)n2C | -3.927
66 | Cc1ccc(C(=O)N2C[C@H](OCc3cccnc3)[C@H]3COC[C@H]32)cn1 | 93.92
67 | O=C1CN(c2ccc(CNC(=O)NCCO)cc2)CCN1 | 104.3
68 | Fc1ccc(CN2CCOCC3(CCN(Cc4nccs4)C3)C2)cc1.O=C(O)C(F)(F)F.O=C(O)C(F)(F)F (stereo not drawn) | 2.438
69 | CC(C)C(=O)N1CC[C@H]2N(C)CC[C@@]2(C(=O)Nc2cccnc2)CC1.O=C(O)C(F)(F)F.O=C(O)C(F)(F)F | 118.9
70 | Cc1n[nH]c(CN2CCN(C(=O)C3CCC3)[C@@H]3CS(=O)(=O)C[C@@H]32)n1 | -3.785
71 | Cc1ncc2c(n1)CN(CC(=O)Nc1c(C)nn(C)c1C)CC2 | 114.4
72 | CCCNC(=O)c1cnc2n1CCCC2 | -8.644
73 | COc1ncccc1CN1Cc2nccn2CC(Cn2cccn2)C1 (stereo not drawn) | 99.64
74 | Cc1cnn(CC2CCCCN2Cc2nccn2CC(F)(F)F)c1 (stereo not drawn) | 101.7
75 | Fc1ccc(N2CCCN(Cc3ccc(-c4cc[nH]n4)o3)CC2)cc1 | 76.67
76 | Cn1cnc(S(=O)(=O)N2C[C@@H]3CC[C@H](C2)N(Cc2cscn2)C3=O)c1 | -55.67
77 | CN(Cc1cn2c(n1)CN(CC1CCOC1)CC2)Cc1ccco1.O=C(O)C(F)(F)F.O=C(O)C(F)(F)F (stereo not drawn) | 11.13
78 | Cc1ccn(CCNc2ncnc3c2CCN(Cc2ncc[nH]2)CC3)n1 | 5.519

Row | Structure (SMILES) | Percent Effect [%]
79 | CCOCCn1nc(C)cc1C(=O)N1CC(C)(C)[C@@](C)(O)C1 | -27.83
80 | COc1cc(CN2CCCC2)ccc1Oc1ccc2c(c1)CC(CN)O2 (stereo not drawn) | -3.423
81 | COCC(C)(C)NC(=O)CC(c1ccccc1)C(F)(F)F (stereo not drawn) | 0.4415
82 | OC1(c2cn(C3CCN(C4CCSC4)CC3)nn2)CCCC1 (stereo not drawn) | -22.68
83 | Cc1nc(C(=O)N(C)CC(F)(F)C(F)(F)F)c2ccccn12 | 6.68
84 | CCc1cnc(CCNC(=O)N2CCCC(c3ncc[nH]3)C2)s1 (stereo not drawn) | -8.688
85 | C=Cn1ncc(CN2C[C@@H]3CCCN3C[C@H]2Cc2ccccc2)c1C | 116.6
86 | O=C(NCCn1ccc(-c2ccccn2)n1)C1CC1 | -0.9217
87 | COc1cc(CNC2CCCN(c3cccnn3)C2)cc2c1OCO2 (stereo not drawn) | -1.044
88 | c1ccc(-n2cc(CN3CCCC(Cn4cncn4)C3)nn2)cc1 (stereo not drawn) | 6.927
89 | CCCc1cc(C(=O)NC(c2ccccc2)c2n[nH]c(C)n2)[nH]n1 (stereo not drawn) | 3.333
90 | CNS(=O)(=O)c1ccc(CN2CCCN(Cc3ccncc3)CC2)cc1 | 21.96
91 | CCOCC(=O)NCc1cc(C2CC2)n(C2CCCC2)n1 | 2.551
92 | Cc1ccc(CN2CCCC3(CCCC(=O)N3)C2)s1.O=C(O)C(F)(F)F (stereo not drawn) | -10.23
93 | COCCN(CCOC)Cc1c(C)nc2ccccc2c1O | 87.45
94 | COCCNC(=O)[C@H]1CO[C@H]2CCN(Cc3cccs3)C[C@H]2C1 | 107.4
95 | CCC(C(=O)NCc1nc(C)cc(C(F)(F)F)n1)n1cccn1 (stereo not drawn) | 86.37
96 | CCOCc1ncn2c1CN(S(=O)(=O)c1ccc(F)cc1)CC2 | 3.769
97 | CCc1cnc(NCc2nc(COC)no2)nc1 | 3.706
98 | Cn1cc(C(=O)N2CCCC2CCc2ccccc2)cn1 (stereo not drawn) | 11.22
99 | CC(C)c1nccn1C(C)C(=O)NC1Cc2ccccc2C1 (stereo not drawn) | 10.2
100 | CC1c2ncc(COCC3CCOCC3)n2CCN1S(C)(=O)=O (stereo not drawn) | -5.189
101 | O=C(COCC1CC1)Nc1cc(S(=O)(=O)NC2CC2)ccc1F | 1.35
102 | COc1cccc(F)c1C(C)NC(=O)NCCc1ccc(C)nc1 (stereo not drawn) | 1.538
103 | CC(C)CN1CCC(NC(=O)NCCC(=O)NCc2ccccc2)CC1 | -0.3399
